In PubChem BioAssay AID434990 (Southern Research Specialized Biocontainment Screening …, 2010):
The source made the active and inactive calls.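 Rule for the calls: active = inhibition above 40% at one or more tested concentrations in the dose response counterscreen; inactive = inhibition below 40% at every dose tested.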

test: nmpC-GFP reporter inhibition in S. Typhimurium, SAR follow-up, counter-screen for PhoP regulon inhibitor project, synthesized compounds, round 3 (AID 434990); conditions: S. Typhimurium counter-screen GFP reporter fluorescence, 4 h; series mostly up to 150 µM

| SMILES | outcome |
| --- | --- |
| S=C(NCCc1ccc(Cl)cc1)Nc1ccncc1 | inactive |
| N#Cc1ccc(NC(=S)NCc2ccc(Cl)cc2)cc1 | inactive |
| O=C(Nc1ccc(I)cc1)N1CCCN(Cc2ccccc2F)C1 | inactive |
| O=C(Nc1ccc(Cl)cc1)N1CCCN(Cc2ccc(Br)cc2)C1 | inactive |
| Cc1cccc(NC(=O)N2CCCN(Cc3ccccc3F)C2)c1 | inactive |
| COc1ccccc1CNC(=S)Nc1ccncc1 | inactive |
| O=C(Nc1cccc(F)c1)N1CCCN(Cc2ccccc2F)C1 | inactive |
| O=C(Nc1cccc(C(F)(F)F)c1)N1CCCN(Cc2ccccc2F)C1 | inactive |
| N#Cc1ccccc1NC(=S)NCc1ccc(Cl)cc1 | inactive |
| O=C(Nc1ccc(Cl)cc1)N1CCCN(Cc2ccccc2Br)C1 | inactive |
| Cc1ccccc1CNC(=S)Nc1ccncc1 | inactive |
| O=C1C2=C(Nc3ccccc3SC2c2cccc(I)c2)c2ccccc21 (centres undefined) | inactive |
| O=C(Nc1cccc(I)c1)N1CCCN(Cc2ccccc2F)C1 | inactive |
| Cc1ccc(NC(=O)N2CCCN(Cc3ccccc3F)C2)cc1 | inactive |
